{"source": "PubChem BioAssay (NCI)", "note": "Values joined by “and” are separate entries in the source; they are usually repeats but may differ in a detail not shown here. Equal values may be shown once. The panel holds about 83,000 compounds, 20% with a hit somewhere; the sample as a whole holds those more often.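 Step 1: grow cells in 96-well plates. Step 2: add test compound at a single concentration. Step 3: incubate 48 h. Step 4: record percent growth.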 Unmarked numbers belong to inactive results. Active and inactive are the calls of the source. Rule for the calls: active = growth percent below 10; inactive = the rest.", "data": [{"tested_on": "MDA-MB-468 breast", "experiment": "NCI-60 one-dose screen, 48 h (100 = growth as untreated, 0 = no growth, -100 = all killed)", "settings": "10 µM unless noted", "values": [{"smiles": "COc1ccc(NC(=O)c2sc3nc(C)c(C(=O)c4ccccc4)cc3c2N)cc1", "growth": "83.9%"}, {"smiles": "COc1ccc(-c2cc(-c3ccc(Nc4nc(Nc5ccccc5)nc(Nc5ccc(Cl)cc5)n4)cc3)nc(N)n2)cc1", "growth": "87.4%"}, {"smiles": "O=[N+]([O-])c1ccccc1Nc1ccc2ccccc2c1", "growth": "80.4%"}, {"smiles": "Cn1cc(-c2nn3cc(-c4ccncc4)nc3s2)c2cc(Br)ccc21", "growth": "74.9%"}, {"smiles": "CC(=O)c1cc(C(=O)c2ccc3c(c2)Sc2ccccc2N3)c2c(C)cc(C)cn12", "growth": "14%"}, {"smiles": "Nc1nc(NC2CC2)cc(-c2cccc(Cl)c2Cl)n1", "growth": "30.8%"}, {"smiles": "O=C1C(Cl)=C(Nc2ccc3c(c2NC2=C(Cl)C(=O)c4ccccc4C2=O)C(=O)c2ccccc2C3=O)C(=O)c2ccccc21", "growth": "5.98% (active)"}, {"smiles": "CC(=O)N1CC(=O)NC1=S", "growth": "95.9%"}, {"smiles": "Cn1ccnc1C(=O)/C=C/c1ccc(CNC(=O)c2ccc(Cl)cc2)cc1", "growth": "-14.5% (active)"}, {"smiles": "CCCCCN1C=C/C(=C\\C(=O)n2ccc3ccccc32)c2ccccc21", "growth": "73%"}, {"smiles": "CC1=C2[C@@H](CC1)[C@]1(C)O[C@@](C3CCCCC3)(C[C@H]1OC(=O)CO)[C@H]2OC(=O)/C=C/c1ccccc1", "growth": "87.6%"}, {"smiles": "C=CCOc1cccc(/C=C/C(=O)c2sc(Nc3cccnc3)nc2C)c1", "growth": "47.5%"}, {"smiles": "CC1(c2ccc(Br)cc2)NC(=O)NC1=O", "note": "(stereo not given)", "growth": "110%"}, {"smiles": "O=C(/C=C/c1ccccn1)c1ccc(OCc2nnc(-c3ccc(Cl)cc3)o2)cc1", "growth": "-37.7% (active)"}, {"smiles": "COc1cc2nc(Cl)nc(Nc3cccc(C4=Nc5c(N)nc(N)nc5NC(c5ccccc5)C4)c3)c2cc1OC", "note": "(stereo not given)", "growth": "96.5%"}, {"smiles": "O=C(CSc1nnc(-c2cccnc2SCc2ccccc2)o1)Nc1nc(Cl)cc(Cl)n1", "growth": "98.8%"}, {"smiles": "O=C(/C=C/c1cccc(Br)c1)c1ccccc1", "growth": "84.9%"}, {"smiles": "OC1(c2ccc(Cl)c(C(F)(F)F)c2)CCN(CCCC(c2ccc(F)cc2)c2ccc(F)cc2)CC1", "growth": "-86% (active)"}, {"smiles": "ON=C(C1CCCCC1)C1CCCCC1", "growth": "105%"}, {"smiles": "COc1cc(Cl)cc(-c2nn(-c3cccc(NC(=O)c4cc(C(F)(F)F)cc(C(F)(F)F)c4)c3)cc2-c2ccncc2)c1", "growth": "46.5%"}, {"smiles": "CC1=C(C)C(=O)C(Nc2ccc(C)cc2)=C(Br)C1=O", "growth": "-4.77% (active)"}, {"smiles": "C1=C(N2CCCC2)CCC1", "growth": "96.2%"}, {"smiles": "C=C1C(=O)O[C@H]2[C@H]1CC/C(Cn1cc(-c3ccc(N)cc3)nn1)=C\\CC[C@@]1(C)O[C@@H]21", "growth": "-44.8% (active)"}, {"smiles": "COc1ccc(C2=NN(C(=O)c3cc(OC)c(OC)c(OC)c3)C(c3ccc(Cl)cc3)C2)cc1OC", "note": "(stereo not given)", "growth": "9.76% (active)"}, {"smiles": "C=CC[N+]1(CCO)CCN=C1CCCCCCCCCCCCC", "note": "(stereo not given)", "growth": "-78.3% (active)"}, {"smiles": "CN(C)CCCn1c(=O)c2cc([N+](=O)[O-])ccc2c2cnc3[nH]ccc3c21", "growth": "81.3%"}, {"smiles": "COC(=O)c1ccc2[nH]c(O)c(C(=Nc3ccc(N(C)C(=O)CN4CCN(C)CC4)cc3)c3ccc(CCO)cc3)c2c1", "growth": "37.7%"}, {"smiles": "O=c1ccn(C2CC(O)C(O)C(CO)O2)c(=O)[nH]1", "note": "(stereo not given)", "growth": "149%"}, {"smiles": "Cn1cc(-c2nc3c(F)cc4[nH]ncc4c3c3c2CCCC3)c(C(F)(F)F)n1", "growth": "33%"}, {"smiles": "CN1CC[C@@H](c2c(O)cc(O)c3c(=O)cc(-c4ccccc4Cl)oc23)[C@@H]1CO", "growth": "-44.2% (active)"}, {"smiles": "C/C(=C\\C(=N\\N=C(N)N)c1ccc(Cl)cc1)c1ccc(Cl)cc1", "growth": "-92.9% (active)"}, {"smiles": "O=C(Nc1nc(-c2ccccc2)cs1)c1cc(O)c(O)c(O)c1", "growth": "46.3%"}, {"smiles": "C=C(C)COC(=O)c1ccccc1C(=O)OCC1(C)CO1", "note": "(stereo not given)", "growth": "108%"}, {"smiles": "Oc1c(CN2CCCC2)cc(COCc2ccc(Br)cc2)c2cccnc12", "growth": "-28.2% (active)"}, {"smiles": "O=C1c2ccccc2NC(n2sc3ccccc3c2=O)N1c1ccccc1", "note": "(stereo not given)", "growth": "106%"}, {"smiles": "CN(C)CCOc1cccc(-c2nc3sccn3c2-c2ccnc(S(C)(=O)=O)n2)c1", "growth": "92%"}, {"smiles": "COc1ccc(C(=O)c2ccc(OC)c(OC)c2OC)cc1", "growth": "-7.95% (active) and -19% (active)"}, {"smiles": "Cc1c(C(=O)Nc2nc(-c3ccccc3)cs2)nnn1-c1ccccc1Br", "growth": "-1.78% [50 µM] (active)"}, {"smiles": "CCCCCCCCCCC1OC(C)CC(C)O1", "note": "(stereo not given)", "growth": "98.5%"}, {"smiles": "COc1cc(C2C3=C(COC3=O)N(CCO)c3cc4c(cc32)OCO4)cc(OC)c1O", "note": "(stereo not given)", "growth": "-35.5% (active)"}]}]}
